Reference: PubChem BioAssay
Active and inactive are the calls of the source. Unless noted, the rule behind the calls is not given here.

How the values were obtained:
[1] = sensitizers of A549 cells to miR-34 induction, primary screen, imaging, A549 dox-inducible miR-34, nuclei and caspase counts (AID 1347080;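 active = compounds whose cell count with miR-34 switched on is under 0.7 times the count with it off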); conditions: A549 miR-34 inducible, Hoechst nuclei count, 48 h
[2] = phospholipid biosynthesis inhibitors in animal cells, primary screen, cell-based, LOPAC library, screen 4 (AID 1347384); conditions: phospholipid biosynthesis inhibition screen, at 10 µM
[3] = viability rescue of complex I mutant cybrids, primary screen, cell-based, galactose medium, ATP luminescence (AID 1645843;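 active = z-score of at least 1.8 in each of two replicates, scored against plate mean and spread of sample wells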;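 note: positive z means more ATP and so rescue of galactose-driven cybrid death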); conditions: complex I mutant cybrid cells, 72 h, stronger effect = higher value
[4] = hESC survival regulators, cell-based (AID 493140); conditions: human embryonic stem cell survival screen; stronger effect = higher value;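 note: cells exposed to compounds for four days before counting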
[5] = inhibitors of Cryptococcus chitosan production, flow cytometry, Cibacron Brilliant Red staining (AID 1347148); conditions: Cryptococcus neoformans chitosan, stronger effect = lower value; at 10 µM unless noted;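 note: compound exposure lasted three days at 37 degrees C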
[6] = modifiers of HSF1 nuclear foci, imaging, Selleck Cancer Library (AID 1347162; in the data active = plate-normalised HSF1 focus index below about 0.46); conditions: human cells, at 10 µM; SSMD: measured here: HSF1 foci SSMD mean; cell count: measured here: cell number; plate-normalised HSF1 focus index: stronger effect = lower value
[7] = liver-stage malaria parasite growth inhibition, primary screen, cell-based, HepG2, luciferase luminescence, HepG2 viability (AID 624349; in the data active = parasite load remaining mostly below about 12%, no sharp cut-off; inactive = mostly above about 10%;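 note: 100% = mean of DMSO negative control wells on the same plate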); conditions: P. berghei liver stage in HepG2, luciferase luminescence, concentration not given here; parasite load remaining: stronger effect = lower value; viability: measured here: HepG2 viability without parasites
[8] = survival rescue of mitochondrial mutant cells in low glucose, primary screen, MELAS cybrids, Rieske KO mouse fibroblasts, CellTiter-Glo (AID 1508586;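 active = mean z-score across replicates of 1.96 or higher in either the MELAS or the Rieske mutant cell line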;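 note: z relative to plate mean and SD of compound and empty wells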)
[9] = circadian clock period modulators, cell-based, LOPAC library, luminescence reporter (AID 2774); conditions: circadian reporter cells, at 7 µM, actives lie on both sides;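 note: values are relative to mean of DMSO wells on each plate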
[10] = test system: Hepatitis C virus NS3 helicase; assay: HCV NS3 helicase inhibitors, primary screen, biochemical, fluorescence polarization, LOPAC1280 library (AID 687035; in the data active = inhibition above about 37%); conditions: Purified HCV NS3 helicase, Cy5-dT15 ssDNA binding fluorescence polarization; stronger effect = higher value; concentration not given here
[11] = Cy5 fluorescence quenching or enhancement artefacts, artefact control for HCV NS3 helicase inhibitor project, biochemical, LOPAC1280 (AID 687037); conditions: Cy5-DNA-NS3h complex fluorescence interference counterscreen
[12] = target: NAD(+) hydrolase SARM1 (Homo sapiens) (UniProt Q6SZW1); assay: SARM1 TIR NADase inhibitors, cell lysate, NAD-Glo luminescence (AID 1508614;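 active = compound whose remaining NAD level is above about 45 nM, limit read from the data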;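 note: higher remaining NAD means stronger inhibition of SARM1 NADase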); conditions: SAM-TIR HEK293T lysate NADase, at 1 µM, stronger effect = higher value
Sequence of NAD(+) hydrolase SARM1 (Homo sapiens) (Q6SZW1 whole entry, looked up): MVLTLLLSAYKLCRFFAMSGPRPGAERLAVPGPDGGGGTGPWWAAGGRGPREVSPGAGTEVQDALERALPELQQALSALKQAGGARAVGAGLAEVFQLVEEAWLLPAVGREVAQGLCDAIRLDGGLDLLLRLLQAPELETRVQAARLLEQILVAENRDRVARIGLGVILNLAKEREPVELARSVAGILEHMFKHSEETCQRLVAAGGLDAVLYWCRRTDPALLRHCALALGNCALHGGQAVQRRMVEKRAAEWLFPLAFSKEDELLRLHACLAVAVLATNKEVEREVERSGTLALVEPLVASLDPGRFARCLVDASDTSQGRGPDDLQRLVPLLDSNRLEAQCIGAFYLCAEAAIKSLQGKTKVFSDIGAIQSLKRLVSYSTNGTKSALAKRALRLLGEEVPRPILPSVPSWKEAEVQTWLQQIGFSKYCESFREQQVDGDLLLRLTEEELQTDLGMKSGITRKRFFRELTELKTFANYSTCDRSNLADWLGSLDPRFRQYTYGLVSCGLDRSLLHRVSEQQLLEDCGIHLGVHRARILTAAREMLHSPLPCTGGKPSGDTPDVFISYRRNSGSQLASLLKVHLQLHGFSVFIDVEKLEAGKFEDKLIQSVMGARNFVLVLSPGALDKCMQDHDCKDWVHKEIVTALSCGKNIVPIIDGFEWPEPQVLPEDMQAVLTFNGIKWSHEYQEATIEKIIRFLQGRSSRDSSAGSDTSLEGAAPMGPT

[13] = stronger effect = lower value, cell number ratio, induced over uninduced
[14] = measured here: relative caspase fold change +Dox/-Dox
[15] = measured here: total cells with miR-34 induction, stronger effect = lower value
[16] = measured here: total cells without miR-34 induction
[17] = MELAS cybrid survival, CellTiter-Glo 48 h, stronger effect = higher value
[18] = Rieske KO mouse fibroblast survival, CellTiter-Glo 72 h

CO[C@H]1O[C@@H]2O[C@]3(C)CC[C@@H]4[C@@H](C)CC[C@H]([C@H]1C)[C@]24OO3
fold change [1, 13]: 0.984 (inactive)
fold change [1, 14]: 1.93
cell count [1, 15]: 9680
cell count [1, 16]: 9830
outcome [2]: inactive
z-score [3]: -0.71 (inactive)

CCCCC/C=C\C/C=C\C/C=C\C/C=C\CCCC(=O)O[C@@H](CO)COC(=O)CCCCCCCCCCCCCCCCC
survival [4]: 92.4 (inactive)
fold change [1, 13]: 0.967 (inactive)
fold change [1, 14]: 1.14
cell count [1, 15]: 5940
cell count [1, 16]: 6140
fold fluorescence [5]: 5.53 (inactive)

S=c1[nH]c(-c2ccccc2)cn1-c1ccccc1
fold change [1, 13]: 0.982 (inactive)
fold change [1, 14]: 1.24
cell count [1, 15]: 9110
cell count [1, 16]: 9280
outcome [2]: inactive
z-score [3]: -0.15 (inactive)

CCCCC[C@H](O)/C=C/C=C\CCCCCCCC(=O)O
survival [4]: 87.8 (inactive)
fold change [1, 13]: 0.929 (inactive)
fold change [1, 14]: 1.14
cell count [1, 15]: 5740
cell count [1, 16]: 6180
fold fluorescence [5]: 6.42 [at 1 µM] (inactive)

CCCC(=O)O
fold change [1, 13]: 0.924 (inactive)
fold change [1, 14]: 0.39
cell count [1, 15]: 4770
cell count [1, 16]: 5160
SSMD [6]: 1.8
cell count [6]: 7190
plate-normalised HSF1 focus index [6]: 1.11 (inactive)

O=c1[nH]cnc2c1CN=N2
parasite load remaining [7]: 22.2% (inactive)
viability [7]: 60.5%
fold change [1, 13]: 0.891 (inactive)
fold change [1, 14]: 1.16
cell count [1, 15]: 9860
cell count [1, 16]: 11100
outcome [2]: inactive
z-score [8, 17]: 0.591 (inactive)
z-score [8, 18]: 0.624
z-score [3]: 0.315 (inactive)

NC(N)=NCCNS(=O)(=O)c1cccc2cnccc12
survival [4]: 124 (inactive)
parasite load remaining [7]: 46.9% (inactive)
viability [7]: 111%
fold change [1, 13]: 0.914 (inactive)
fold change [1, 14]: 0.868
cell count [1, 15]: 2220
cell count [1, 16]: 2430
fold fluorescence [5]: 3.91 [at 170.4 µM] (inactive)

N=C(N)SCCc1ccc(CCSC(=N)N)cc1
period change [9]: -0.135 h (inactive)
inhibition [10]: -5% (inactive)
fluorescence ratio (interference) [11]: 0.9 (inactive)
fold change [1, 13]: 1.11 (inactive)
fold change [1, 14]: 0.636
cell count [1, 15]: 5830
cell count [1, 16]: 5230
SSMD [6]: 1.43
cell count [6]: 7320
plate-normalised HSF1 focus index [6]: 1.08 (inactive)

CCCCC[C@H](O)/C=C/C=C\C/C=C\C/C=C\CCCC(=O)O
survival [4]: 53.7 (inactive)
fold change [1, 13]: 1.03 (inactive)
fold change [1, 14]: 1.58
cell count [1, 15]: 5880
cell count [1, 16]: 5700
fold fluorescence [5]: 4.64 [at 1 µM] (inactive)

CCCCC/C=C\CC1OC1CCCCCCCC(=O)O (stereo unspecified)
survival [4]: 79.6 (inactive)
fold change [1, 13]: 0.903 (inactive)
fold change [1, 14]: 1.25
cell count [1, 15]: 5290
cell count [1, 16]: 5850
fold fluorescence [5]: 2.8 [at 1 µM] (inactive)

CN(C)CC(O)Cn1c2ccc(Br)cc2c2cc(Br)ccc21 (stereo unspecified)
fold change [1, 13]: 0.735 (inactive)
fold change [1, 14]: 1.58
cell count [1, 15]: 200
cell count [1, 16]: 272
outcome [2]: inactive

O=C1c2ccccc2C(=O)c2c(NCCc3ccc(O)cc3)ccc(NCCc3ccc(O)cc3)c21
inhibition [10]: 13% (inactive)
fluorescence ratio (interference) [11]: 1.1 (inactive)
fold change [1, 13]: 1.15 (inactive)
fold change [1, 14]: 1.12
cell count [1, 15]: 4510
cell count [1, 16]: 3920
SSMD [6]: 0.452
cell count [6]: 6780
plate-normalised HSF1 focus index [6]: 1.04 (inactive)
outcome [2]: active
z-score [3]: -0.96 (inactive)

C[C@@H](NCCc1ccc(O)cc1)[C@@H](O)c1ccc(O)cc1
period change [9]: 0.07 h (inactive)
inhibition [10]: 0% (inactive)
fluorescence ratio (interference) [11]: 0.9 (inactive)
fold change [1, 13]: 0.982 (inactive)
fold change [1, 14]: 1.22
cell count [1, 15]: 10600
cell count [1, 16]: 10800
outcome [2]: inactive
remaining NAD [12]: 10 nM (inactive)
z-score [3]: 0.51 (inactive)

N[C@@H]1CCCC[C@H]1N.O=C(O)C(=O)O.[Pt]
parasite load remaining [7]: 182% (inactive)
viability [7]: 134%
fold change [1, 13]: 0.972 (inactive)
fold change [1, 14]: 1.18
cell count [1, 15]: 4570
cell count [1, 16]: 4710
SSMD [6]: 1.36
cell count [6]: 7520
plate-normalised HSF1 focus index [6]: 1.09 (inactive)
z-score [8, 17]: 0.335 (inactive)
z-score [8, 18]: -0.474
z-score [3]: 1.01 (inactive)

CCOC(=O)[C@H](CCc1ccccc1)N[C@@H](C)C(=O)N1[C@H](C(=O)O)C[C@H]2CCCC[C@@H]21
inhibition [10]: -4% (inactive)
fluorescence ratio (interference) [11]: 1 (inactive)
fold change [1, 13]: 1.13 (inactive)
fold change [1, 14]: 0.831
cell count [1, 15]: 11100
cell count [1, 16]: 9850
outcome [2]: inactive
remaining NAD [12]: 10 nM (inactive)
z-score [3]: 0.51 (inactive)

CO/N=C(\C(=O)N[C@@H]1C(=O)N2C(C(=O)O)=C(COC(C)=O)CS[C@H]12)c1csc(N)n1
parasite load remaining [7]: 16.7% (inactive)
viability [7]: 71.5%
fold change [1, 13]: 0.894 (inactive)
fold change [1, 14]: 1.17
cell count [1, 15]: 9420
cell count [1, 16]: 10500
outcome [2]: inactive
z-score [8, 17]: 0.329 (inactive)
z-score [8, 18]: 0.781
z-score [3]: -0.18 (inactive)

COCCOc1cc2ncnc(Cl)c2cc1OCCOC
fold change [1, 13]: 1.03 (inactive)
fold change [1, 14]: 1.13
cell count [1, 15]: 9200
cell count [1, 16]: 8960
outcome [2]: inactive
z-score [3]: -0.675 (inactive)

CC(C)(NS(=O)(=O)c1ccc(Oc2ccc(F)cc2)cc1)C(=O)NO
fold change [1, 13]: 1.15 (inactive)
fold change [1, 14]: 0.625
cell count [1, 15]: 7840
cell count [1, 16]: 6810
outcome [2]: inactive
z-score [3]: -1.27 (inactive)

NS(=O)(=O)c1ccc(-n2nc(C(F)(F)F)cc2-c2ccc(Cl)cc2)cc1
fold change [1, 13]: 1.1 (inactive)
fold change [1, 14]: 0.617
cell count [1, 15]: 7530
cell count [1, 16]: 6870
outcome [2]: inactive
z-score [3]: 2.57 (active)
